G9a inh: qHTS Assay for Inhibitors of Histone Lysine Methyltransferase G9a; Histone-lysine N-methyltransferase EHMT2 (Homo sapiens), Q96KQ7; actives 8.8% (n = 350,000); Potency, µM (highest dose often 102 µM), inactives show at the highest dose activity, negative = inhibition, actives largely listed as inhibitors; G9a H3K9 monomethylation, AlphaScreen, 2 h; further: on the % scale 0 is the no-effect control and ±100 the full control effect; nearly all actives have a fitted effect of over 75% in size
Target sequence (Q96KQ7 913-1193 limits assumed): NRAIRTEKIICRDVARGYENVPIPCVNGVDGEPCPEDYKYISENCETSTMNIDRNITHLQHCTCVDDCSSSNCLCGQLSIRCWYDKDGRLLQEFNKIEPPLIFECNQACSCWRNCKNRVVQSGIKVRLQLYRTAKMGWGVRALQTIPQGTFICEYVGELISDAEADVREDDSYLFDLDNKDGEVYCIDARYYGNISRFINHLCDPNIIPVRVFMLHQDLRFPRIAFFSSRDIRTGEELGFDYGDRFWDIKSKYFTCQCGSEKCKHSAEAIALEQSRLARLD
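G9a (20 nM) was preincubated 15 min with compound, then reacted 2 h at room temperature with 500 nM biotin-H3K9 peptide and 20 µM SAM. Monomethyl-H3K9 detected by AlphaScreen using anti-H3K9me1 antibody.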
HP1b binding inh: HTS for Inhibitors of HP1-beta Chromodomain Interactions with Methylated Histone Tails | Chromobox protein homolog 1 (Homo sapiens), P83916 | AlphaScreen HP1-beta / biotin-H3K9me3 peptide binding | Potency, µM (doses to about 114 µM), inactives show at the highest dose activity change, negative = inhibition, hits mostly inhibitors | actives 0.56% (n = 390,000) | AID 540317, 2011; further: nearly all actives have a fitted effect of over 70% in size
Target sequence (P83916 whole entry, looked up): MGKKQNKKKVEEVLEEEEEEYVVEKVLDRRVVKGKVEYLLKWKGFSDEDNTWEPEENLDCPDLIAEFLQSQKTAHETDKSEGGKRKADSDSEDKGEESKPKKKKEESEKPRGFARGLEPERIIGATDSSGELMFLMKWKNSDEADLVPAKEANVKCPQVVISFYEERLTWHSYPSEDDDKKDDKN
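AlphaScreen: HP1-beta (50 nM) preformed 30 min with biotin-H3(1-18)K9me3 peptide (50 nM) in PBS pH 7.4, 0.01% Tween-20. Compound added for 30 min at RT, then streptavidin donor/nickel chelate acceptor beads (10 ug/mL) for 30 min.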
GLS inh: qHTS for Inhibitors of Glutaminase (GLS); Potency, µM (doses to about 45.5 µM), for inactives: at the highest dose activity change, negative = inhibition, most hits filed as inhibitors; GLS enzymatic activity, qHTS titration; Glutaminase kidney isoform, mitochondrial (Homo sapiens), O94925; actives 0.21% (n = 410,000); AID 624170, 2012; further: on the % scale 0 is the no-effect control and ±100 the full control effect
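Assay buffer: 45 mM KH2PO4 pH 8.2, 0.02% Tween-20. hKGA acts on L-glutamine (1 mM solution added); product glutamate is reported by an oxidase/peroxidase Amplex Red coupling, with fluorescence taken at baseline and 30 min.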
BAZ2B inh: qHTS Assay for Inhibitors of BAZ2B | Bromodomain adjacent to zinc finger domain protein 2B (Homo sapiens), Q9UIF8 | AlphaScreen BAZ2B-H3K14Ac peptide displacement | Potency, µM (highest dose often 114 µM), inactives show top-dose activity change, negative = inhibition, usual class: inhibitors | actives 4.4% (n = 360,000) | AID 504333, 2011; further: on the % scale 0 is the no-effect control and ±100 the full control effect; nearly all actives have a fitted effect of over 60% in size
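Multi-concentration screen (max 110 uM) measuring displacement of acetylated histone H3 peptide from BAZ2B by AlphaScreen, using 50 nM protein, 50 nM peptide and 10 ug/mL streptavidin donor plus Ni-chelate acceptor beads.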
JMJD2A Tudor: qHTS Assay for Inhibitors of JMJD2A-Tudor Domain. Potency, µM (series often up to 114 µM), for inactives: top-dose activity change, negative = inhibition, most hits filed as inhibitors. actives 4.4% (n = 390,000). Lysine-specific demethylase 4A (Homo sapiens), O75164. AlphaScreen JMJD2A-Tudor / H3K4me3 peptide binding; further: on the % scale 0 is the no-effect control and ±100 the full control effect; nearly all actives have a fitted effect of over 50% in size
Numbers without * were called inactive; ? = inconclusive; · = no result given; [ ] = another dose, or the depositor's remark. Sampled rows, rich in hits. Any-hit rate of the full collection: about 10%. The call rests on the fitted dose curve; in most records, active means well fitted curve in the direction sought with a large enough effect; inconclusive means small, poorly fitted or top-dose-only effect, or another doubt; inactive means no such curve, though single readings can be large; an effect the other way counts as inactive or inconclusive. Potency means the concentration at half of the fitted maximal effect.

SMILES	G9a inh	HP1b binding inh	GLS inh	BAZ2B inh	JMJD2A Tudor
O=C1NCCN/C1=C\C(=O)c1ccccc1	0.9%	15.1%	0.0%	?	-28.0%
O=C(NCc1cccnc1)c1cc(-c2ccco2)on1	39.8µM*	23.1%	-2.1%	-33.9%	-8.3%
COc1ccc(C2=NN(CC(=O)NCCCN(C)c3ccccc3)C(=O)CC2)cc1	?	-13.4%	16.9%	?	?
CCCCNC(=O)C1(C)CCCCN1C(=O)c1ccc(OC)c(C(F)(F)F)c1 (centres undefined)	·	·	19.0%	·	·
Nc1nc2ncc(C(=O)c3cc(Cl)cc(Cl)c3O)cc2s1	50.1µM*	?	0.0%	-26.9%	?
Cc1ccccc1C(=O)Nc1nnc(SCc2cc(=O)n3ccccc3n2)s1	-4.3%[59 µM]	13.2%[57 µM]	3.2%	13.0%	-10.7%
CCOC(=O)N1CCN(Cc2ccccn2)CC1	7.08µM*	18.0%	-10.9%	?	0.794µM*
N=c1oc2ccc3ccccc3c2cc1C(N)=S	20µM*	-7.8%	5.3%	-32.3%	-26.4%
Cc1cccc(-c2ncc(CN3CCN(CC(C)C)C(CCO)C3)cn2)c1 (centres undefined)	-4.5%[59 µM]	10.6%	-12.8%	-19.0%	17.8µM*
COc1ccc(C(=O)NC(=S)N2CCOCC2)cc1Br	20µM*	25.6%	20.6%	-18.9%	-6.2%
NCc1c(O)ccc2ccccc12	7.94µM*	·	·	-28.8%	·
Cc1ccc(-c2n[nH]c(=S)n2C)cc1	10µM*	?	-14.1%	13.0%	3.16µM*
CCCc1c(C(=O)NNc2cccc(Cl)c2)cnn1-c1ccccc1	35.5µM*	8.9%	16.7%	-38.9%	?
Cn1c(Oc2ccc(Cl)cc2)c(C=O)c2ccccc21	57.8%	58.5%	9.2%	42.9%	6.1%
CSc1nc(N(CCO)CCO)c2sc3nc(-c4ccco4)c4c(c3c2n1)CCC4	12.6µM*	11.2µM*	7.08µM*	?	-34.9%[11.4 µM]
O=C(CSc1nc2ccccc2c(=O)[nH]1)N1CCN(S(=O)(=O)c2ccccc2)CC1	11.8%[12.7 µM]	6.0%	-1.4%	-18.4%	-17.2%
CCCOc1ccc(/C=N/Nc2ccccc2[N+](=O)[O-])c(O)c1	?	-31.2%	10.6%	?	-21.2%
CCn1ccc2cc(S(=O)(=O)N3CCC(C(=O)NCCc4ccccc4Cl)CC3)ccc21	-3.1%[59 µM]	7.0%[57 µM]	-8.7%	-3.9%	-16.9%
CC1(C(=O)NNC(=O)c2ccc([N+](=O)[O-])cc2)CC1(Br)Br (centres undefined)	·	60.9%	25.3%	-9.2%	-17.6%
Cn1c(Cc2cccc3ccccc23)nnc1SCC(=O)N1CCN(c2ccccc2)CC1	?	-6.6%	41.2%	?	79.4µM*
O=C1CC(N2CCN(Cc3ccccc3)CC2)C(=O)N1c1ccccc1 (centres undefined)	1.2%[2.33 µM]	21.6%	0.2%	0.1%	-14.3%
CCOC(=O)c1c(NC(=O)CSc2nnc(C)c(=O)[nH]2)sc(C)c1-c1ccc(C)cc1	-11.6%[12.7 µM]	6.7%	-5.1%	-22.5%	-33.6%
Nn1c(SCC(=O)NC2CCCC2)nnc1C(F)(F)F	·	·	-12.1%	·	·
Cc1ccc(O)c(C(=O)/C=C/c2ccc3c(c2)OCCCO3)c1	7.08µM*	?	-1.5%	28.2µM*	15.8µM*
CCCCn1c(N)c(N(CCOC)C(=O)c2cc(=O)[nH]c3ccccc23)c(=O)[nH]c1=O	?	36.1%	-5.5%	3.5%	0.8%
SMILES	G9a inh	HP1b binding inh	GLS inh	BAZ2B inh	JMJD2A Tudor
COc1ccc(-n2c(-c3ccc(Br)cc3)n[nH]c2=S)cc1	-27.8%[0.501 µM]	44.0%	-9.7%	-36.6%	31.6µM*
N#CC1=C(N)Oc2nc(-c3ccccc3)[nH]c2C1c1cccnc1 (centres undefined)	?	30.4%	18.1%	-3.0%	-10.8%
Nc1ccc(/C=C/C(=O)c2ccco2)cc1	-0.1%[59 µM]	37.2%	13.5%	1.8%	-9.9%
CCOc1ccc(-c2nnc(-c3ccncc3)o2)cc1	-30.1%	?	42.7%	-35.8%	50.1µM*
CCOC(=O)N1CCN(c2c(N3CCN(c4ccccn4)CC3)c(=O)c2=O)CC1	?	39.1%	10.2%	-1.3%	-11.0%
COc1ccc(S(=O)(=O)NC2CC2)cc1Br	·	34.6%	-2.5%	1.8%	3.3%
CN(C1CCCCC1)S(=O)(=O)c1ccc(S(=O)(=O)N(CC(=O)Nc2ccccc2)C2CC2)cc1	-1.1%	-0.4%	11.4%	-20.4%	-21.1%
COc1ccc(C(C)C)cc1S(=O)(=O)Nc1ccccn1	-28.9%[2.33 µM]	24.0%	-8.8%	-4.4%	-4.7%
CCOC(=O)N1CCN(C(=O)COC(=O)C2CCN(S(=O)(=O)c3c(Cl)cccc3Cl)CC2)CC1	50.1µM*	20.4%	-0.5%	1.7%	-17.1%
CCc1ccc(/C(C)=N\Nc2ccc([N+](=O)[O-])cc2)cc1	32.4%[0.501 µM]	3.4%	1.0%	-3.4%	-21.3%
CC1(C)Cc2c(C#N)c(N3CCN(C(=O)c4ccccc4Cl)CC3)nc(-c3ccco3)c2CS1	·	-13.5%	7.7%	39.8µM*	?
CC1CN(C(=O)CSc2nc(N)c(NC(=O)c3ccc(C(F)(F)F)cc3)c(=O)[nH]2)CC(C)O1 (centres undefined)	·	·	15.4%	·	·
Cc1ccc(S(=O)(=O)Nn2c(C)nnc2-n2nc(C)cc2C)cc1	-41.7%[59 µM]	5.2%	-0.1%	70.8µM*	50.1µM*
O=C(Nc1nnc(C2=COCCO2)o1)c1ccc([N+](=O)[O-])cc1	?	41.1%	2.3%	35.5µM*	50.1µM*
COC(=O)c1ccc(CNC(=O)COC(=O)Cc2ccsc2)cc1	22.3%	23.1%	3.8%	-10.6%	-2.1%
COc1ccc(NC(=S)NNC(=O)CNc2ccc(Cl)cc2)cc1	10µM*	-9.9%	15.9%	?	-32.6%

Screening results (PubChem BioAssay)
